Source: PubChem
The list is not random: actives were taken first. Their share in the collection is about 11%.
NIH3T3 tox = kills NIH 3T3 cells. Potency, µM (doses to about 96.7 µM), for the others: top-dose activity change, negative = cytotoxicity, usual class: inhibitors. hit rate 4.3% among 94,000. NIH 3T3 viability, CellTiter-Glo ATP luminescence, 48-72 h; also: nearly all actives have a fitted effect of over 55% in size
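Cells were seeded at 400 per well, treated with pin-transferred compound, and kept 48 or 72 hr at 37 °C before CellTiter-Glo addition and luminescence imaging of cellular ATP.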
HEK293 tox = cytotoxic compounds in HEK 293 cells | HEK 293 viability, ATP luminescence (CellTiter-Glo), 48-72 h | Potency, µM (highest dose often 115 µM), for inactives: at the top dose activity change, negative = cytotoxicity, hits mostly inhibitors | AID 1345083 | hit rate 6.6% among 94,000; also: nearly all actives have a fitted effect of over 60% in size
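Luminescence from cellular ATP, measured with CellTiter-Glo, indicates HEK 293 viability. Cells plated at 250 cells/well are treated with compound for 48 or 72 hr at 37 degree Celsius before reagent addition.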
NPR1 antag = blocks ANP-stimulated signaling of human Npr1 receptor; Potency, µM (titrated, usually from 46.3 µM), without a hit: at the top dose activity change, negative = inhibition, actives largely listed as inhibitors; HEK293 hNpr1 GloSensor cGMP, ANP-stimulated luminescence; hit rate 1.6% among 76,000; calls by dose curve; also: nearly all actives have a fitted effect of over 60% in size
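HEK293 cells stably expressing human Npr1 and cGMP GloSensor pGS-40F, loaded 2 h with 2% GloSensor reagent, given compound 30 min at room temperature. Luminescence read before and 20 min after 0.1 nM hNppA.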
FLuc inh = blocks purified firefly luciferase enzyme activity; P08659; purified P. pyralis luciferase, luminescence, biochemical; hit rate 2.5% among 76,000; AID 1347043; Potency, µM (titrated, usually from 115 µM), usual class: inhibitors; also: nearly all actives have a fitted effect of over 65% in size
Target sequence (P08659 whole entry, looked up): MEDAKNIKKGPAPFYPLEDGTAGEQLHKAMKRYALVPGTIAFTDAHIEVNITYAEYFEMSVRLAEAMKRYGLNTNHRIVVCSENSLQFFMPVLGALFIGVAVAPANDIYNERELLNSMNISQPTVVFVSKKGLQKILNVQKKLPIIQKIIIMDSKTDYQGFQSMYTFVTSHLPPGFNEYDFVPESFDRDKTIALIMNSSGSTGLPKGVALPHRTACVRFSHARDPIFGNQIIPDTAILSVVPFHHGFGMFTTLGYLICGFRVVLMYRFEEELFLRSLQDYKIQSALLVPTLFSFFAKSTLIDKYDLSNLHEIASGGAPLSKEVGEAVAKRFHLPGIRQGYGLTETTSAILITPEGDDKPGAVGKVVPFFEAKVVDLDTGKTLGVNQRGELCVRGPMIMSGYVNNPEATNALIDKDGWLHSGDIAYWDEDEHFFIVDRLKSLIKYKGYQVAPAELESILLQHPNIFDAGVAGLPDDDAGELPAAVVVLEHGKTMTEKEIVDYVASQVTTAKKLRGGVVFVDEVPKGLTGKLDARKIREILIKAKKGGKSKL
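FLuc 10nM, D-luciferin 10uM, ATP 10uM, Mg acetate 10mM, Tris acetate pH 7.5, Tween/BSA; cpd qHTS; enzyme added last; CCD luminescence.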
* marks the source's active call; other numbers are inactive results; i = inactive; ? = inconclusive; · = no result given; ! = not active in a repeat; [ ] = another dose, or the depositor's remark. Unless noted, calls follow the shape of the dose curve; as a rule, active = well fitted curve in the direction sought with a large enough effect; inconclusive = small, poorly fitted or top-dose-only effect, or another doubt; inactive = no such curve, though single readings can be large; an effect the other way counts as inactive or inconclusive. % is scaled to controls: 0 for no effect and ±100 for the full control effect; potency is read from the fitted curve at half-maximal effect.

SMILES | NIH3T3 tox | HEK293 tox | NPR1 antag | FLuc inh
O=C(Cc1ccccc1)N1CCN(c2cc(-c3ccccc3)[nH]n2)CC1 | ? | ? | -18% | i
COc1ccc(C(=O)N2CCCC2C(=O)N2CCC(c3ccccc3)CC2)cc1 (centres undefined) | -9% | -24% | · | ·
CN(C)c1cc(=O)c2ccnc(-c3ccccc3Oc3ccccc3)c2o1 | ? | ? | 1%[70.6 µM] | i
CN1CCN(c2ccc3ncc(Nc4ccc(Cl)c(C(F)(F)F)c4)n3n2)CC1 | ? | 79µM* | ? | i
COc1ccc(C2Cn3nnc(C(=O)N4CCC(C(=O)Nc5cccc(Cl)c5)CC4)c3CO2)cc1 (centres undefined) | -6% | -27% | 0% | i
COc1ccc(F)cc1-c1cccc(C(=O)NCCNC(=O)c2ccc(C)cc2)c1 | -32% | ? | · | ·
Cc1cc(C)c(CNC(=O)c2cc(-c3cccnc3)cc3c2OCCN3C(C)C)c(=O)[nH]1 | ? | 100µM* | 0%[70.6 µM] | i
CN1Cc2c(cc(N3CCOCC3)nc2-c2cccc(C(F)(F)F)c2)C1=O | 5.6µM* | -40%[172 µM] | -17%[70.6 µM] | i
O=C(c1ccncc1)N1CCC2(CC1)CC(N(C(=O)c1ccccc1)C1CC1)CCO2 (centres undefined) | -27% | -29% | -2% | i
COc1cccc(-c2noc(-c3ccc(-c4ccc(O)cc4)nc3)n2)c1OC | 45µM* | ? | -1% | ?
COc1cccc(CNC(=O)C2CN(C3CCCCC3)C(=O)N2)c1 (centres undefined) | -9%[138 µM] | -12%[172 µM] | · | ·
Cc1cccc(CN2CCNc3cnc(OCc4cccnc4)cc3C2)c1 | ? | 100µM* | ? | i
Cc1cccn2c(CC(=O)N3CCC4(CC3)c3nc[nH]c3CCN4C)cnc12 | i | -11% | 5% | i
Cc1nc(CN2C[C@H](C(=O)N3CCN(CCO)CC3)C[C@@H]2c2ccc(F)cc2)cs1 | ? | -14%[172 µM] | · | i
CC1CCN(c2ccc(-c3cccc(NC(=O)NC(C)C)c3)nn2)CC1 | -17% | ? | 2.2µM* | 0.25µM*
O=C(NCCn1cccc1-c1nc(-c2ccccc2)no1)c1ccc(F)c(Cl)c1 | ? | 45µM* | -14% | i
CC(NC(=O)C1CCN(c2nccc(Nc3ccccc3Cl)n2)CC1)c1ccc(F)cc1 (centres undefined) | 32µM* | 40µM* | · | ·
Cc1nn2c(c1-c1ccccc1C(C)C)N([S+](=O)([O-])c1ccc(C(C)C)cc1)CCC2 | 22µM* | 40µM* | ? | i
COC(=O)[C@H](Cc1ccc(OC)cc1)NC(=O)[C@H]1CN(C(=O)c2cccnc2)CCN1S(C)(=O)=O | -2% | -4% | 6% | i
Cc1ccc(N2C(=S)N[C@H]3[C@@H](O)[C@H](O)C[C@@H](C(=O)N4CCCCC4)[C@H]32)cc1 | i | i | 3%[70.6 µM] | 16µM*
COc1ccc(-n2nc(C)c([C@@H]3C=C[C@@H](NCc4cccc(Cl)c4)C3)c2C)cc1 | 25µM* | 28µM* | ? | 40µM*
O=C(Nc1ccccc1)Nc1ccc([C@H]2OCC(=O)N(Cc3ccccc3)[C@@H]2CO)cc1 | 89µM* | 71µM* | -17%[70.6 µM] | ?
FC(F)(F)c1ccnc(N2CCOCC3(CN(Cc4ccccc4)C3)C2)n1 | -24%[138 µM] | ? | 1%[70.6 µM] | i
COCCN1C(=O)[C@@H]2C[C@@H](CN2Cc2cnc3ccccc3c2)Oc2ccccc21 | 100µM* | ? | -2%[70.6 µM] | i
Cc1ccc(NC(=O)N2Cc3[nH]cnc3C[C@H]2c2nc(-c3ccc(Cl)cc3)no2)cc1 | ? | 71µM* | ? | 40µM*
SMILES | NIH3T3 tox | HEK293 tox | NPR1 antag | FLuc inh
Cc1ccc(-c2nccn3cc(C(=O)O)nc23)cc1 | ? | 3% | 0% | i
COc1ccc(C2Cn3cnc(C(=O)N4CCC(C(=O)Nc5ccc(F)c(C)c5)CC4)c3CO2)cc1 (centres undefined) | i | 4% | -9% | i
Cc1ccc(CN2CC[C@H](c3nc4ccc(C)cc4[nH]3)C2)cc1 | ? | ? | -14%[70.6 µM] | i
O=c1[nH]c(C2CCCN(Cc3ccc(-c4cc(F)cc(F)c4)cc3)C2)nc2ccc(F)cc12 (centres undefined) | ? | 45µM*! | -26% | i
Cc1nc2c(OCC(=O)c3ccccc3)cccn2c(=O)c1-c1cc(C)n(-c2ccc(Cl)cc2)n1 | ? | ? | 0% | 28µM*
Cc1cc(-c2cc3c(cn2)CN(Cc2c[nH]c4ccccc24)CCN3)ccn1 | ? | 112µM* | -6%[70.6 µM] | ?
COC(=O)[C@@H]1Cc2c([nH]c3ccccc23)[C@@H]2C[C@@H](NC(C)C)C[C@@H](c3ccc(F)cc3)N12 | 28µM* | 28µM* | 1% | i
Cc1ccc(CN2CCN(C(=O)CCC3CCN(C(=O)c4ccccc4)CC3)CC2)cc1 | -24% | ? | ? | i
Cc1ccc(Cn2c(C3CCN(C(=O)COc4cccc(C)c4)CC3)n[nH]c2=O)cc1 | -30% | 0% | -1% | i
O=C(Nc1cccc(Cl)c1)N1CCC(c2noc(COc3cccnc3)n2)CC1 | ? | ? | -18% | i
Cc1ccc(Nc2ccnc(N3CCC(N[S+](=O)([O-])c4cccs4)CC3)n2)cc1 | 35µM* | 22µM* | · | ·
Cc1nocc1C(=O)N1C[C@@H](COc2ccccc2)[C@H](C(N)=O)C1 | -10% | i | 4% | i
COc1ccc(CN2CC3(CCN(C(=O)c4ccc(F)c(Cl)c4)CC3)C2=O)cc1 | ? | ? | -21% | i
Cc1cccc(OCCc2noc(C3CCCN3C(=O)c3n[nH]c(=O)c4ccccc34)n2)c1 (centres undefined) | ? | 40µM* | -2% | i
COc1ccc(C)cc1NC(=O)Cn1cccc1-c1nc(-c2ccc3c(c2)OCO3)no1 | 40µM* | ? | -7% | i
Cc1cccc(N2CCN(C(=O)CCc3conc3-c3ccccc3)CC2)c1C | ? | 45µM* | -6% | i
COc1ccc(CCNC(=O)C2CCCN(Cc3cccc(-c4cccc(C)c4)c3)C2)cc1 (centres undefined) | ? | 22µM* | · | ·
O=C(O)c1cccc(-c2cc(C(F)(F)F)ccc2Cl)c1 | i | 5% | · | ·
O=C(C1CCCN1C(=O)c1ccccc1)N1CCC(N2CCCC2=O)CC1 (centres undefined) | i | 4% | · | ·
Cc1ccc(CN2CC[C@H](c3nc4ccc(C(F)(F)F)cc4[nH]3)C2)cc1 | 28µM* | 40µM* | ? | i
CN(C)c1nccnc1OC1CCN(C(=O)CCCc2ccccc2)C1 (centres undefined) | -11% | 79µM* | 1% | ?
O=C1CCCN1Cc1noc(-c2cccc(Cl)c2)n1 | -7% | 3% | 0% | i
O=C(NCc1ccccc1F)c1ccc2nc(-c3cccnc3Cl)oc2c1 | ? | 100µM* | · | ·
COc1ccc(CO[C@H]2COCCN(c3nc4ccccc4s3)C2)cc1 | ? | 100µM* | -5%[70.6 µM] | ?
